Reference: PubChem BioAssay
Records with an inconclusive call do not appear. The list shows a part of the results. Calls of active or inactive are those of the source.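 Rule for the calls, unless noted: active = GFP response above 150% of the DMSO level; inconclusive = fewer than 70 events counted for a yeast strain; inactive = the rest.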

Assays:
[1] = disruption of biotin probe capture by avidin, counter-screen for RGS protein interaction modulators, biochemical, flow cytometry, bead-based (AID 1783;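 active = inhibition above 50%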;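 note: median green fluorescence of gated singlet beads compared with DMSO control wells; 0% = DMSO wells and 100% = complete loss of bead fluorescence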); details: streptavidin beads, fluorescein-biotin binding; at 10 µM, stronger effect = higher value
[2] = target: Guanine nucleotide-binding protein G(o) subunit alpha (Homo sapiens) (UniProt P09471); assay: RGS8-Galphao binding modulators, confirmation, biochemical, multiplexed bead flow cytometry, single concentration (AID 1836; in the data active = binding response below about 72% or above about 130%; inactive = in between;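 note: Galphao activated as GDP AlF4 complex before binding bead RGS8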); details: bead-based flow cytometry RGS8-Galphao binding, fluorescence; at 10 µM; actives lie on both sides
Sequence of Guanine nucleotide-binding protein G(o) subunit alpha (Homo sapiens) (P09471 whole entry, looked up): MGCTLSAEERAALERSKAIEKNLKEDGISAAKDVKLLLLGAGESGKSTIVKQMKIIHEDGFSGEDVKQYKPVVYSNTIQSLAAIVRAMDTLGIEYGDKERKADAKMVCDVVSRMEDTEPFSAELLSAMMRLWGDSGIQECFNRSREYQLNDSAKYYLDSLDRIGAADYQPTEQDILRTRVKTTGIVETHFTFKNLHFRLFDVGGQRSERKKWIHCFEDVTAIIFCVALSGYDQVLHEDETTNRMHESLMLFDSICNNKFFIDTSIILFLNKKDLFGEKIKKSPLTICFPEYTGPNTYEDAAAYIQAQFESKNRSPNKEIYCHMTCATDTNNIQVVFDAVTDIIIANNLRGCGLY

[3] = target: Guanine nucleotide-binding protein G(o) subunit alpha (Homo sapiens) (UniProt P09471); assay: RGS7-Galphao binding modulators, confirmation, biochemical, multiplexed bead flow cytometry, single concentration (AID 1837; in the data active = response below about 75% or above about 130%; inactive = in between;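 note: fluorescent Galphao activated with GDP and aluminum fluoride binding bead-coupled RGS7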); details: bead-based flow cytometry RGS7-Galphao binding; at 10 µM; actives lie on both sides
[4] = target: Regulator of G-protein signaling 16 (Homo sapiens) + Guanine nucleotide-binding protein G(o) subunit alpha (Homo sapiens) (UniProt O15492+P09471); assay: modulators of RGS16-Galphao protein binding, confirmation, biochemical, single concentration, multiplexed bead flow cytometry (AID 1838; in the data active = response below about 74% or above about 130%; inactive = in between;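 note: Galphao activated as the GDP aluminium fluoride complex binding bead-coupled RGS16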); details: bead-based flow cytometry, at 10 µM, actives lie on both sides
Sequence of Regulator of G-protein signaling 16 (Homo sapiens) + Guanine nucleotide-binding protein G(o) subunit alpha (Homo sapiens) (O15492 whole entry, looked up): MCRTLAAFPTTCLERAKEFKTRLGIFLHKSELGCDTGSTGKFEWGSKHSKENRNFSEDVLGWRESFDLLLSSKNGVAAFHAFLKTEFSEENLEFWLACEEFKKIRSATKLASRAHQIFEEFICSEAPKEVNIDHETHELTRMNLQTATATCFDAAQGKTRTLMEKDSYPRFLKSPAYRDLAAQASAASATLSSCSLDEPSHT
Sequence of Regulator of G-protein signaling 16 (Homo sapiens) + Guanine nucleotide-binding protein G(o) subunit alpha (Homo sapiens) (P09471 whole entry, looked up): as the sequence (P09471 whole entry, looked up) above

[5] = target: Guanine nucleotide-binding protein G(o) subunit alpha (Homo sapiens) (UniProt P09471); assay: modulators of RGS4-Galphao protein binding, confirmation, biochemical, single concentration, multiplexed bead flow cytometry (AID 1840; in the data active = binding response below about 74% or above about 130%; inactive = in between); details: at 10 µM, actives lie on both sides
[6] = target: Guanine nucleotide-binding protein G(o) subunit alpha (Homo sapiens) + Regulator of G-protein signaling 19 (Homo sapiens) (UniProt P09471+P49795); assay: regulators of RGS19-Galphao binding, confirmation, biochemical, single point, multiplexed bead flow cytometry (AID 1841; in the data active = response below about 50% or above about 160%; inactive = in between;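 note: 100% = no compound control and 0% = blank background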); details: bead-based flow cytometry RGS19-Galphao binding; at 10 µM; actives lie on both sides
[7] = yeast TOR pathway RPL19A-GFP modulators, primary screen, cell-based, S. cerevisiae, multiplex flow cytometry (AID 1862; in the data active = percent of DMSO control GFP below about 86%;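 note: lower values mimic rapamycin by blocking the RPL19A rise seen in DMSO cells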); details: S. cerevisiae RPL19A-GFP strain, flow cytometry fluorescence, 3 h; at 10 µM; stronger effect = lower value
[8] = modulators of MEP2-GFP levels in yeast, primary screen, S. cerevisiae, multiplex flow cytometry (AID 1867;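 active = GFP response, as percent of the DMSO control, above the screen-wide mean plus 3 SD, about 139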;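 note: median GFP channel fluorescence of barcode-gated MEP2-GFP cells measured by flow cytometry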); details: S. cerevisiae MEP2-GFP strain, 3 h, at 10 µM, stronger effect = higher value, 100% means same as DMSO wells
[9] = modulators of CIT2-GFP expression in yeast, primary screen, S. cerevisiae, GFP fusion, multiplex flow cytometry (AID 1870;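 active = percent response above a set limit, the screen-wide mean plus 3 SD, cut at about 130% in these data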;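 note: barcoded CIT2-GFP strain pooled with four other GFP strains with rapamycin as positive control; median GFP fluorescence per well over plate mean of DMSO wells so 100% = DMSO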); details: 3 h, at 10 µM, stronger effect = higher value
[10] = modulators of LAP4-GFP expression in yeast, primary screen, S. cerevisiae, multiplex flow cytometry (AID 1873;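 active = GFP signal, as percent of the solvent control, above the screen mean plus 3 SD, about 149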); details: 3 h, at 10 µM, stronger effect = higher value
[11] = modulators of AGP1-GFP expression in yeast TOR pathway, primary screen, cell-based, multiplex flow cytometry, S. cerevisiae (AID 1887;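 active = GFP signal above the screen-wide mean plus 3 SD, that is over about 124.5% of the solvent control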;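 note: AGP1-GFP fusion strain of S. cerevisiae within a five-strain barcoded multiplex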); details: 3 h, at 10 µM, stronger effect = higher value
[12] = RPL19A-GFP modulators, yeast TOR pathway, confirmation, cell-based, S. cerevisiae, flow cytometry, cherry picks, mother/daughter gates (AID 2270;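 active = GFP response below 50% of the DMSO control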); details: S. cerevisiae RPL19A-GFP strain, 3 h, at 10 µM, stronger effect = lower value, 100 = same GFP as DMSO wells
[13] = LAP4-GFP expression modulators in yeast, confirmation, cell-based, cherry picks, flow cytometry, mother/daughter gates (AID 2271;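 active = GFP response above 150% of the DMSO control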;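 note: ratio of sample to DMSO plate mean so 100% equals DMSO level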); details: S. cerevisiae LAP4-GFP strain, 3 h, at 10 µM, stronger effect = higher value, 100 means same as DMSO control
[14] = modulators of MEP2-GFP levels in yeast, confirmation, S. cerevisiae, flow cytometry GFP, cherry picks (AID 2272;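 active = GFP response above 150% of the DMSO control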;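 note: ratio of well signal to plate DMSO mean so 100% equals DMSO level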); details: S. cerevisiae MEP2-GFP strain, 3 h, at 10 µM, stronger effect = higher value
[15] = AGP1-GFP expression modulators, hit retest, confirmation, cell-based, flow cytometry, S. cerevisiae, cherry picks (AID 2273);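 note: median GFP channel fluorescence over the whole cell population gate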; details: S. cerevisiae AGP1-GFP strain, 3 h, at 10 µM
[16] = modulators of CIT2-GFP expression in yeast, confirmation, S. cerevisiae, GFP fusion, cherry picks, mother/daughter gates (AID 2274); details: S. cerevisiae CIT2-GFP strain, flow cytometry, 3 h, at 10 µM, stronger effect = higher value
[17] = inhibitors of CD8+ T cell-vesicle binding, pilot screen, LFA-1/ICAM-1 modulator project, MLPCN validation set, flow cytometry (AID 2523;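 active = response below a set limit, under 55% cells CD8-positive and vesicle-bound, and CD8 cells' 90th-percentile brightness under 279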;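 for vesicle binding response: mean PE anti-B7-1 fluorescence of CD8+ cells relative to row control; 100% = QL9-loaded vesicles with DMSO vehicle in the same plate row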); details: 2C mouse CD8+ T cells, at 7 µM, stronger effect = lower value; double positive events: measured here: CD8+/vesicle+ event percentage
[18] = target: Integrin beta-1 (Homo sapiens) + Integrin alpha-4 (Homo sapiens) (UniProt P13612+P05556); assay: inhibition of HUTS-21 binding to VLA-4, pilot screen, VLA-4 allosteric modulator project, U937 cells, HUTS-21 mAb, flow cytometry, validation set (AID 2674;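 active = inhibition above 50%, about 3 SD of the validation set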;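 note: antibody binding induced by the VLA-4 ligand LDV present at three times its Kd; 0% = LDV ligand with antibody and no compound and 100% = antibody without LDV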); details: HUTS-21 LIBS mAb binding, at 6.7 µM, stronger effect = higher value, binding induced by LDV ligand
Sequence of Integrin beta-1 (Homo sapiens) + Integrin alpha-4 (Homo sapiens) (P05556 whole entry, looked up): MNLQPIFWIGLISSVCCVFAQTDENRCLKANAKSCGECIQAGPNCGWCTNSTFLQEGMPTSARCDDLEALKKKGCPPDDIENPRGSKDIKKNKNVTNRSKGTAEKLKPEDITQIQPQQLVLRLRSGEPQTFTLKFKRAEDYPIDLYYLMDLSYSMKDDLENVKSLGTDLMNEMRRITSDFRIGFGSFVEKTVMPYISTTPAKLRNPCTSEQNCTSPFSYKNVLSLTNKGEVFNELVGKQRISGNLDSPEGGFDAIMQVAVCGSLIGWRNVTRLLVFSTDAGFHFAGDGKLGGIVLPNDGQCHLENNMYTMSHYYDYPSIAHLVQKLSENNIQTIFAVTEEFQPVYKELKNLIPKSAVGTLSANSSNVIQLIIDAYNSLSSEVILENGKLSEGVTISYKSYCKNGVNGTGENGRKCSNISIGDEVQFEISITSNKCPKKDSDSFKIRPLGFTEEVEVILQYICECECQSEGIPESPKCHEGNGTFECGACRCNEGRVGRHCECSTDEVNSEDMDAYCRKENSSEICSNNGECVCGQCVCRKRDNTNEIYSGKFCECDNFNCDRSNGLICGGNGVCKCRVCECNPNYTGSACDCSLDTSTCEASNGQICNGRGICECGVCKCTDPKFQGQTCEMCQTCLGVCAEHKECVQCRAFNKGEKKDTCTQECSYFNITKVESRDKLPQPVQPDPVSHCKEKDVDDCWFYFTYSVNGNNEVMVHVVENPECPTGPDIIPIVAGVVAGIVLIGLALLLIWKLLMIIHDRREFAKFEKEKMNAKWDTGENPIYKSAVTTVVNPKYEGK
Sequence of Integrin beta-1 (Homo sapiens) + Integrin alpha-4 (Homo sapiens) (P13612 whole entry, looked up): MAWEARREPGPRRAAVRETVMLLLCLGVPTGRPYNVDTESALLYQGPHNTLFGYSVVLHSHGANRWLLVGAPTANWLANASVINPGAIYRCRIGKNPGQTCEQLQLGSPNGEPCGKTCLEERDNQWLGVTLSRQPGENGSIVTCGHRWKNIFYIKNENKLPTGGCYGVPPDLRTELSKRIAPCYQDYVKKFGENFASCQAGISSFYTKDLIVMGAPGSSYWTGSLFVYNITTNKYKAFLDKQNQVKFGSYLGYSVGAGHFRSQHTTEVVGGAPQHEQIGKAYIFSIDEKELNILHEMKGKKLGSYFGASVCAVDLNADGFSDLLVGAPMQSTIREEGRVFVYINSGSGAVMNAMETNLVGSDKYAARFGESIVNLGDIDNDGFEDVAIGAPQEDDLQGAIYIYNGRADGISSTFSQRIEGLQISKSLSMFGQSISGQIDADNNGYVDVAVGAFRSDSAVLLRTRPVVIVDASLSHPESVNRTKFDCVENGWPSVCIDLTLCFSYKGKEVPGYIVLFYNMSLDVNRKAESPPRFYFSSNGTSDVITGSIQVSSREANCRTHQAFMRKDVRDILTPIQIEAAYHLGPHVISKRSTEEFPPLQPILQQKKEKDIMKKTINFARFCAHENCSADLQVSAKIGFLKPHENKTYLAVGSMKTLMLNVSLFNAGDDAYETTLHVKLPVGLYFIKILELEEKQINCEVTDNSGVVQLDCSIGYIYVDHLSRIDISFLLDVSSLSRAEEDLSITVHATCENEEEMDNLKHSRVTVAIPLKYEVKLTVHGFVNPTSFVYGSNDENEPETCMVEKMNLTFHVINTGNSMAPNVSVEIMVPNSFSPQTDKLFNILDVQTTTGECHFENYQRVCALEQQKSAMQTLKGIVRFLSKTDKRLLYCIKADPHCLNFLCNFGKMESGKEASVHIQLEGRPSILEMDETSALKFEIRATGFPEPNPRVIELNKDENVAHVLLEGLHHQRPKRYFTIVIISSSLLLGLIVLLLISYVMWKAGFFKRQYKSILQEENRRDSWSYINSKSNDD

[19] = superoxide lowering in aged yeast cells, pilot screen, validation compound set (AID 2706;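 active = superoxide response below 65% of plate, a cut near 3 SD across the whole screen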;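 note: yeast exposed to compound for one week at 30 degrees C before staining; 100% = mean of all compound wells on the same plate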); details: S. cerevisiae aging, superoxide DHE fluorescence; at 10 µM; stronger effect = lower value
[20] = target: Beta-adrenergic receptor kinase 1 (Homo sapiens) (UniProt P25098); assay: GRK2 binders displacing RNA aptamer, biochemical, validation, human GRK2, bead flow cytometry (AID 488806;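 active = aptamer binding inhibition above 30%, about 3 SD of noise from non-fluorescent compounds; inactive = inhibition at or below 30%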); details: bead-bound GRK2, FAM-aptamer displacement, at 10 µM, stronger effect = higher value
Sequence of Beta-adrenergic receptor kinase 1 (Homo sapiens) (P25098 whole entry, looked up): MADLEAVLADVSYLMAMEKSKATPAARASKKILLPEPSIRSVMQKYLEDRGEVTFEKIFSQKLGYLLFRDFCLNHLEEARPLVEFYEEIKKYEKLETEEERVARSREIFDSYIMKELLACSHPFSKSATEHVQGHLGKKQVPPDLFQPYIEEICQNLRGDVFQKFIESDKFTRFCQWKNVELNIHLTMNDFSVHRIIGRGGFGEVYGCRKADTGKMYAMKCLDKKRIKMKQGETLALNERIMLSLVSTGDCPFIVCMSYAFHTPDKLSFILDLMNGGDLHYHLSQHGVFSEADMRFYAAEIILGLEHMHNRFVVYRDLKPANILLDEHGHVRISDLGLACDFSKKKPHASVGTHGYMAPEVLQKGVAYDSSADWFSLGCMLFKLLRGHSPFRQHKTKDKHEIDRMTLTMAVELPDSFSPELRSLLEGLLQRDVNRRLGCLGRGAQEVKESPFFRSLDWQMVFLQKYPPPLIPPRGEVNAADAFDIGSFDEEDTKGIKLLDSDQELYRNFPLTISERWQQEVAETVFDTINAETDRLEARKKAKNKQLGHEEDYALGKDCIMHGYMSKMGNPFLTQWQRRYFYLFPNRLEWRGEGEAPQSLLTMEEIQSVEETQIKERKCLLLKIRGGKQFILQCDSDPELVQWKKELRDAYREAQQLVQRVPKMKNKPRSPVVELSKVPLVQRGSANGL

[21] = target: Beta-2 adrenergic receptor (Homo sapiens) (UniProt P07550); assay: beta2AR agonists driving receptor internalization, pilot screen, cell-based, FAP fluorogen, flow cytometry, validation set (AID 504459;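 active = percent response above 42, roughly 3 SD of non-fluorescent test compounds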;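 note: agonist-driven loss of surface beta2AR via internalization measured by FAP dye flow cytometry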); details: Am2.2-beta2AR cells, FAP surface receptor flow cytometry; at 10 µM; stronger effect = higher value
Sequence of Beta-2 adrenergic receptor (Homo sapiens) (P07550 whole entry, looked up): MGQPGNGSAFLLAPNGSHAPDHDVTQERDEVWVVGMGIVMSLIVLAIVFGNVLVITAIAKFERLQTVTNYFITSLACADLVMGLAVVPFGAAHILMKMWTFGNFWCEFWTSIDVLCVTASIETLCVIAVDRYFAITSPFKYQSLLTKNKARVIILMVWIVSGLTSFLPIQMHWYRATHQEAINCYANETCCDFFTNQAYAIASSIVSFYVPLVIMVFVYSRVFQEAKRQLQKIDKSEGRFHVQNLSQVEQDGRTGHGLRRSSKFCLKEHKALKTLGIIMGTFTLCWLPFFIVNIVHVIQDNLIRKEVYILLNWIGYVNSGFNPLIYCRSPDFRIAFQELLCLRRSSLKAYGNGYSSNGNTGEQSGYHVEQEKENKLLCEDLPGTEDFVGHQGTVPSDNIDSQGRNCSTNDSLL

[22] = target: AP-2 complex subunit beta (Homo sapiens) (UniProt P63010); assay: inhibitors of arrestin peptide binding to AP2, pilot screen, biochemical, validation set, GST-AP2 beads, flow cytometry (AID 504541;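 active = inhibition above 54%, about 3 SD of non-fluorescent compounds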;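 note: AP2 carries R879A mutation and is captured from E. coli lysate; bead-bound FITC arrestin peptide fluorescence measuring arrestin peptide binding to AP2; 0% = DMSO wells and 100% = excess unlabeled arrestin peptide control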); details: FITC arrestin peptide, at 10 µM, stronger effect = higher value, AP2 beta2 appendage fragment, R879A mutant
Sequence of AP-2 complex subunit beta (Homo sapiens) (P63010 whole entry, looked up, the tested form may be a part, one chain of several): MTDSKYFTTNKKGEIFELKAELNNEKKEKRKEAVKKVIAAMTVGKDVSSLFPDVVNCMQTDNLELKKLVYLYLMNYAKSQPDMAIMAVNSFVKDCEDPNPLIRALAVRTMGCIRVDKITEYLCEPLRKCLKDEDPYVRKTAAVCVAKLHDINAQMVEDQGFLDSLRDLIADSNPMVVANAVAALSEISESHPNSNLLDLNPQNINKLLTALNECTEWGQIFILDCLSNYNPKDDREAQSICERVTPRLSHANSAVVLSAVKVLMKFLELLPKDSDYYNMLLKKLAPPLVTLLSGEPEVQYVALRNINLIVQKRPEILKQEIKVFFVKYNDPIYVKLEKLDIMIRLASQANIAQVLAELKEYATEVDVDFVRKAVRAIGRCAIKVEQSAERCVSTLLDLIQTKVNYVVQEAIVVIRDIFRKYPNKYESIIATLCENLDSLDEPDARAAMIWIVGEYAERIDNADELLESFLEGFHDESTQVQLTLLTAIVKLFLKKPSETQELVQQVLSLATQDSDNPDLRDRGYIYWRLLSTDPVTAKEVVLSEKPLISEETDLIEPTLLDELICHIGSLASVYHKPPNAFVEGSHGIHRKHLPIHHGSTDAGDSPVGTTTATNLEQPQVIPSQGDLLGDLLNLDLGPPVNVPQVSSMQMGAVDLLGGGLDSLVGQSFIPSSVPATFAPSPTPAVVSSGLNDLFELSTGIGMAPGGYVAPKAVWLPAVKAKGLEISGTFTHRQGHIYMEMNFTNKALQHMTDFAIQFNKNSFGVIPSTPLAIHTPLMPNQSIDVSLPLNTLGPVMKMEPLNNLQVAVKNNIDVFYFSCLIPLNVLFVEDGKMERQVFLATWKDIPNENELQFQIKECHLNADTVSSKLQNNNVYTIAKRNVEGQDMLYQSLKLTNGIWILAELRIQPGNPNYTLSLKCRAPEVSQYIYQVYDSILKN

[23] = yeast V-ATPase proton transport modulators, S. cerevisiae, pHLuorin, HTS validation (AID 504600; in the data active = response above about 15%;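 note: plate controls were DMSO for no effect and reference compound for full effect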); details: S. cerevisiae pHLuorin cytosolic pH, at 10 µM, stronger effect = higher value
[24] = test system: anti-desmoglein-3 scFv antibody binding to human DSG3; assay: inhibitors of anti-DSG3 scFv binding to DSG3, pilot screen, biochemical, validation compound set, bead-based, flow cytometry (AID 588368;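 active = binding below the plate cutoff, the plate median minus 3 SD, with a reading above zero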;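 note: signal is the median channel fluorescence of bead-bound GFP antibody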); details: Protein G beads, DSG3-Fc, scFv-GFP binding, at 10 µM, stronger effect = lower value
[25] = inhibitors of fungal efflux pumps CDR1, CDR2, MDR1, pilot screen, validation compound set, multiplex, phenotypic (AID 588506;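 active = efflux inhibition above 0.42, the validation set average plus 4 SD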;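 note: Nile Red retained in cells so higher fluorescence means more efflux inhibition; 0 = negative control wells and 1 = enniatin B 25 µM full block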); details: S. cerevisiae pump-expressing triplex, Nile Red efflux flow cytometry; at 10 µM; stronger effect = higher value; the pumps come from Candida albicans
[26] = target: ATP-binding cassette sub-family B member 6 (Homo sapiens) (UniProt Q9NP58); assay: ABCB6 transporter inhibitors, pilot screen, K562-ABCB6 cells, flow cytometry, validation set (AID 588550;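 active = inhibition above the screen-wide mean plus 3 SD, about 51%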;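 note: 0% = DMSO wells and 100% = benzethonium chloride 70 µM positive control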); details: K562-ABCB6 porphyrin accumulation, 1 h, at 10 µM, stronger effect = higher value
[27] = promoters of myeloid differentiation in arrested cells, primary screen, cell-based, GFP/MAC1 double positive, flow cytometry, validation set (AID 588685;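 active = differentiation response of at least 50%, scaled between solvent and reference control, from cells with both markers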;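 note: compound exposure lasts four days before antibody staining and flow analysis; 0% = DMSO wells and 100% = 5 µM fulvestrant positive control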); details: ER-HoxA9 marrow cells, stronger effect = higher value, normalized: vehicle 0, fulvestrant 100
[28] = measured here: daughter cell gate
[29] = measured here: mother cell gate

## C=CCNc1nc(N)c(C(=C(C#N)C#N)c2ccccc2)s1
[1]
  inhibition: 0.8% (inactive)
[2]
  binding response (% of control): 98.2% (inactive)
[3]
  response (percent of control binding): 87.1% (inactive)
[4]
  response (% of control binding): 99% (inactive)
[5]
  binding response (% of control): 95.9% (inactive)
[6]
  response (percent of control binding): 113% (inactive)

## COc1ccc(C(=O)NCC2OCCc3ccccc32)cc1 (centres undefined)
[7]
  percent of DMSO control GFP: 90% (inactive)
[8]
  GFP response vs DMSO: 150% (active)
[9]
  percent response of DMSO control: 120% (inactive)
[10]
  GFP response vs DMSO: 107% (inactive)
[11]
  GFP response, % of DMSO: 107% (inactive)
[12]
  GFP response vs DMSO: 96.4% (inactive)
[12]; [28]
  GFP response vs DMSO: 97.1%
[12]; [29]
  GFP response vs DMSO: 97.2%
[13]
  GFP response relative to DMSO: 103% (inactive)
[13]; measured here: daughter cell gate response
  GFP response relative to DMSO: 102%
[13]; measured here: mother cell gate response
  GFP response relative to DMSO: 104%
[14]
  GFP response vs DMSO: 102% (inactive)
[15]
  GFP response, % of DMSO: 91.3% (inactive)
[16]
  GFP response, % of DMSO: 98.3% (inactive)
[16]; [28]
  GFP response, % of DMSO: 99.1%
[16]; [29]
  GFP response, % of DMSO: 97.3%
[17]
  double positive events: 64.3%
  vesicle binding response: 122% (inactive)
[18]
  inhibition: -2.27% (inactive)
[19]
  superoxide response (% of plate): 92.6% (inactive)
[20]
  aptamer binding inhibition: 1% (inactive)
[21]
  response: -2.23% (inactive)
[22]
  inhibition: 7.24% (inactive)
[23]
  response: -0.15% (inactive)
[24]
  binding (% of control): 103% (inactive)
[25]
  efflux inhibition (fraction of control): -0.28 (inactive)
[26]
  inhibition: 4% (inactive)
[27]
  differentiation response: 2.46% (inactive)
